From PubChem BioAssay (Tox21)
Inconclusive results are not listed. Unmarked numbers belong to inactive results. Calls of active or inactive are those of the source. Calls come from the whole dose curve; as a rule, active = well fitted cell-killing curve with a large enough effect in the repeat runs; inconclusive = weak or mixed curves, or effect the other way; inactive = flat fitted curve, though single readings scatter.

Test: Caspase-3/7 induction in HepG2 cells by small molecules, qHTS cell viability counter screen (AID 1346981); note: nearly all actives have a fitted effect of over 30% in size
Conditions: CellTiter-Fluor fluorescence, 17 h; series mostly up to 92.4 µM
Description: U.S. Tox21 Program National Center for Advancing Translational Sciences [NCATS] NIH Chemical Genomics Center [NCGC] U.S. Environmental Protection Agency [EPA] National Institutes of Environmental Health Sciences [NIEHS] National Toxicology Program [NTP] U.S. Food and Drug Administration [FDA] Tox21 Assay Overview: Apoptosis is a process of programmed cell death and plays a central role in the development of multicellular organisms. It is a highly regulated process and induces cell death by activating caspases, which are the members of cysteine aspartic acid-specific protease (caspase) family. Caspases involved in apoptosis are classified by their mechanism of action as initiator caspases (caspase-2, -8, -9 and -10) and executioner caspases (caspase-3, -6, and -7). Inhibition of apoptosis results in number of cancers, autoimmune diseases, inflammatory diseases and viral infection. To identify small molecule compounds that induce apoptosis, a homogeneous, luminescent Caspase-Glo 3/7 assay was used. Wild type HepG2 cells were used to screen Tox21 libraries for identifying caspase-3/7 activity inducers. Also cytotoxicity of the compounds was tested in parallel by measuring the cell viability using CellTiter-Fluor assay system in the same wells.
Tox21 Assay Protocol Summary: HepG2 cells were dispensed at 2,000 per well in 5uL of culture medium into white solid bottom 1536-well plates (Corning Life Sciences, Corning, NY) using a Multidrop Combi (Thermo Scientific, Waltham, MA) dispenser. The assay plates were incubated at 37 C and 5% CO2 for 5hr, and then 23nL of compounds dissolved in DMSO and positive control were transferred using a Pintool station ([…], San Diego, CA). The assay plates were incubated at 37C and 5% CO2 for 17hr. For cytotoxicity read, after 16hr incubation at 37C, 1uL CellTiter-Fluor reagent (Promega Corporation, Madison, WI) was added to each well of the assay plates using Flying Reagent Dispenser (FRD, Aurora Discovery, San Diego, CA). After 1hr incubation at 37C and 5% CO2, the fluorescence signal was quantified using a ViewLux plate reader (PerkinElmer, Shelton, CT).
% is set by controls: 0 for no effect and ±100 for the full control effect.

**Q.** With `FC(F)(F)C(F)(F)C(F)(F)C(F)(F)C(F)(F)C(F)(F)C(F)(F)C(F)(F)C(F)(F)C(F)(F)F` as the molecule, how does the activity change, negative = cytotoxicity read?
**A.** 5.96% [at 8.39 µM]

**Q.** Which outcome does the source give for `CC(C)CCCC(C)NCCC(C)C` (stereo not given) here?
**A.** inactive

**Q.** With `c1ccc(CCCc2ccccn2)cc1` as the molecule, how does the outcome read?
**A.** inactive

**Q.** For `Oc1ccc2c(c1)OC[C@@H](N1CCC(O)(c3ccc(F)cc3)CC1)[C@H]2O`, which outcome is on record?
**A.** inactive

**Q.** Which outcome does the source give for `CC(C)COC(=O)c1ccccc1O` here?
**A.** inactive

**Q.** For `Cc1ncc(CSSCc2cnc(C)c(O)c2CO)c(CO)c1O`, which outcome is on record?
**A.** inactive

**Q.** Which outcome does the source give for `CC1=CC(C)C(C=O)C(C)C1` (stereo not given) here?
**A.** inactive

**Q.** With `CC(C)(C)N(CCO)CCO` as the molecule, how does the outcome read?
**A.** inactive

**Q.** Which outcome does the source give for `Cc1c(F)cc2c(=O)c(C(=O)O)cn3c2c1CCC3C` (stereo not given) here?
**A.** inactive

**Q.** Which outcome does the source give for `CC(C)(C)C(=O)/C=C/c1ccc(Cl)cc1` here?
**A.** inactive

**Q.** With `OC/C=C/c1ccccc1` as the molecule, how does the outcome read?
**A.** inactive

**Q.** Which outcome does the source give for `CO[Si](CCCNCCC[Si](OC)(OC)OC)(OC)OC` here?
**A.** inactive

**Q.** For `NC(=O)c1c(Cl)cccc1Cl`, which outcome is on record?
**A.** inactive

**Q.** With `CN1[C@@H]2CC[C@H]1CC(NC(=O)n1c(=O)[nH]c3ccccc31)C2` (stereo not given in full) as the molecule, how does the outcome read?
**A.** inactive

**Q.** With `CC1=CC(=O)CCC1` as the molecule, how does the outcome read?
**A.** inactive

**Q.** With `OCCCCCCO` as the molecule, how does the outcome read?
**A.** inactive

**Q.** For `CC(CCO)CCCC(C)(C)O` (stereo not given), which outcome is on record?
**A.** inactive

**Q.** For `OCC(O)[C@@H](O)[C@H](O)[C@H](O)CO[C@H]1O[C@H](CO)[C@@H](O)[C@H](O)[C@H]1O` (stereo not given in full), which outcome is on record?
**A.** inactive

**Q.** Which outcome does the source give for `Cc1ccc(Nc2ccc(O)c3c2C(=O)c2ccccc2C3=O)cc1` here?
**A.** inactive

**Q.** With `O=C(O)/C=C/c1ccc(Cn2ccnc2)cc1` as the molecule, how does the outcome read?
**A.** inactive

**Q.** For `CC(C)CCOC(=O)CC(C)C`, which outcome is on record?
**A.** inactive

**Q.** For `O=C1CC2(CCCC2)CC(=O)N1`, which outcome is on record?
**A.** inactive

**Q.** Which outcome does the source give for `CC(C)(C)CC(C)(C)N` here?
**A.** inactive

**Q.** For `CCOC(=O)[C@H](CCc1ccccc1)N[C@@H](C)C(=O)N1CCC[C@H]1C(=O)O`, which outcome is on record?
**A.** inactive

**Q.** Which outcome does the source give for `O=C(O)c1ccccc1-c1ccc(C(F)(F)F)cc1` here?
**A.** inactive

**Q.** Which outcome does the source give for `CC(=O)CCc1ccc(O)cc1` here?
**A.** inactive

**Q.** With `Cc1ccccc1Br` as the molecule, how does the outcome read?
**A.** inactive

**Q.** Which outcome does the source give for `CC(C)N1C(=O)c2ccccc2C1=O` here?
**A.** inactive

**Q.** Which outcome does the source give for `O=S(=O)(c1cccc2cnccc12)N1CCCNCC1` here?
**A.** inactive

**Q.** With `CCO[Si](C)(OCC)OCC` as the molecule, how does the outcome read?
**A.** inactive

**Q.** For `CSc1ccc(C=O)cc1`, which outcome is on record?
**A.** inactive

**Q.** Which outcome does the source give for `COC[C@H](c1ccc(C(F)(F)F)cc1)N1CCN(C2(C)CCN(C(=O)c3c(C)ncnc3C)CC2)C[C@H]1C` here?
**A.** inactive

**Q.** Which outcome does the source give for `C/C=C1\C(=O)C[C@H]2[C@@H]3CCC4=CC(=O)CC[C@]4(C)[C@H]3CC[C@]12C` here?
**A.** inactive

**Q.** With `CC(C)=CC(=O)O` as the molecule, how does the outcome read?
**A.** inactive

**Q.** With `NC(=O)c1ncn([C@@H]2O[C@H](CO)[C@@H](O)[C@H]2O)c1N` as the molecule, how does the outcome read?
**A.** inactive

**Q.** Which outcome does the source give for `O=C(O)C(O)[C@H](O)[C@@H](O)[C@H](O)[C@H](O)CO` (stereo not given in full) here?
**A.** inactive

**Q.** For `Cc1c(C)n(CCN(C)C)c2ccc(C(=O)OCCN(C)C)cc12`, which outcome is on record?
**A.** inactive

**Q.** For `CCCOCC(C)OCC(C)O` (stereo not given), which outcome is on record?
**A.** inactive

**Q.** For `CCc1cc(S(=O)(=O)O)c2cc(C(C)C)cccc1-2`, which outcome is on record?
**A.** inactive

**Q.** Which outcome does the source give for `O=C(O)c1ccc[n+]([O-])c1` here?
**A.** inactive
